Test results as given in PubChem BioAssay (EPA / NIEHS).
“And” between values parts separate entries of the source, which are not always exact repeats. Equal entries are not always repeated. A structure can be active in one record and inactive in another. The source made the active and inactive calls. The calls were made as follows: active = hit-call score of the fitted dose curve at least 0.9, where 1 is the maximum; inactive = score below 0.9.

How the values were obtained:
[1] = APR_HepG2_NuclearSize_72hr: Apredica 72-hour HepG2 Assay for Nuclear Size (AID 2282925); conditions: high-content imaging, actives raise or lower the signal
Method in brief: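 Read-out: nuclear diameter from Hoechst 33342 images (ArrayScan, 20x, six fields/well), via cell-cycle image analysis. HepG2 were dosed 0.39–200 uM for 72 hr in 0.5% DMSO. Bidirectional fit relative to DMSO.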

[2] = ATG_CRE_CIS: Attagene CIS-FACTORIAL HepG2 Assay for human cAMP Responsive Element (CRE) binding protein 3 (AID 2282926); conditions: HepG2 CRE cis-reporter, Attagene multiplexed mRNA; actives raise or lower the signal
Method in brief: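 Liver-derived HepG2, transfected with a CRE-containing reporter panel, exposed 24 h; transcript levels sized and quantified by capillary electrophoresis of labelled amplicons; signal changes either way referenced to vehicle.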

[3] = molecular target: CCAAT/enhancer-binding protein beta (Homo sapiens) (UniProt P17676); experiment: ATG_C_EBP_CIS: Attagene CIS-FACTORIAL HepG2 Assay for human CCAAT/Enhancer Binding Protein (C/EBP) beta (AID 2282927); conditions: HepG2 Attagene cis-factorial transcription factor reporter; actives raise or lower the signal
Chain of CCAAT/enhancer-binding protein beta (Homo sapiens) (P17676 whole entry, looked up): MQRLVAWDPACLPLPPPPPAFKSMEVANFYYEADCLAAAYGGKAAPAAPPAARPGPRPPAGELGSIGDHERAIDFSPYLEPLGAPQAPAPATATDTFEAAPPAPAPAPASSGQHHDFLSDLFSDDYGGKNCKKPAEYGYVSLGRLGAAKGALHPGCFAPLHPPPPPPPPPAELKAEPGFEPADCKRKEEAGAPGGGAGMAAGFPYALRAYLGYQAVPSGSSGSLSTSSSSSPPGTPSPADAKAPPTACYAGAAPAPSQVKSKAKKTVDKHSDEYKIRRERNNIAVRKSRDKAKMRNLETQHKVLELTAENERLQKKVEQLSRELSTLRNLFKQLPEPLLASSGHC
Method in brief: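 HepG2 transiently transfected with multiplexed reporter units under cis-regulatory promoters reporting endogenous C/EBPb activity. After 24 h exposure, reporter mRNA assayed by RT-PCR, fluorescent labelling, HpaI digestion and capillary electrophoresis; bidirectional fitting versus DMSO.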

[4] = ATG_CMV_CIS: Attagene CIS-FACTORIAL HepG2 Assay for human CMV (Internal Marker) (AID 2282928); conditions: HepG2 CMV promoter reporter, transcription factor profiling; actives raise or lower the signal;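 also: endpoint acts as a background internal control marker rather than a target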
Method in brief: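 Readout: fluorescent reporter cDNA fragments separated by capillary electrophoresis after RT-PCR and HpaI cut. Cells: HepG2 carrying transfected cis-promoter reporter constructs, dosed 24 h. Endpoint serves as background internal-marker control, fit bidirectionally versus DMSO.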

[5] = ATG_DR4_LXR_CIS: Attagene CIS-FACTORIAL HepG2 Assay for human Liver X Receptor (LXR), DR4 submotif (AID 2282929); conditions: HepG2 Attagene DR4 cis-reporter, mRNA transcription; actives raise or lower the signal
Method in brief: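 After transient transfection with multiplexed cis-promoter reporter units, HepG2 cells received test chemicals for 24 h. Reporter mRNA induction, detected by fluorescence after RT-PCR and capillary electrophoresis, was scored relative to DMSO.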

[6] = molecular target: Aryl hydrocarbon receptor (Homo sapiens) (UniProt P35869); experiment: ATG_Ahr_CIS: Attagene CIS-FACTORIAL HepG2 Assay for human Aryl Hydrocarbon Receptor (Ahr) (AID 2282930); conditions: HepG2 AhR cis-factorial reporter transcription; actives raise or lower the signal
Chain of Aryl hydrocarbon receptor (Homo sapiens) (P35869 whole entry, looked up): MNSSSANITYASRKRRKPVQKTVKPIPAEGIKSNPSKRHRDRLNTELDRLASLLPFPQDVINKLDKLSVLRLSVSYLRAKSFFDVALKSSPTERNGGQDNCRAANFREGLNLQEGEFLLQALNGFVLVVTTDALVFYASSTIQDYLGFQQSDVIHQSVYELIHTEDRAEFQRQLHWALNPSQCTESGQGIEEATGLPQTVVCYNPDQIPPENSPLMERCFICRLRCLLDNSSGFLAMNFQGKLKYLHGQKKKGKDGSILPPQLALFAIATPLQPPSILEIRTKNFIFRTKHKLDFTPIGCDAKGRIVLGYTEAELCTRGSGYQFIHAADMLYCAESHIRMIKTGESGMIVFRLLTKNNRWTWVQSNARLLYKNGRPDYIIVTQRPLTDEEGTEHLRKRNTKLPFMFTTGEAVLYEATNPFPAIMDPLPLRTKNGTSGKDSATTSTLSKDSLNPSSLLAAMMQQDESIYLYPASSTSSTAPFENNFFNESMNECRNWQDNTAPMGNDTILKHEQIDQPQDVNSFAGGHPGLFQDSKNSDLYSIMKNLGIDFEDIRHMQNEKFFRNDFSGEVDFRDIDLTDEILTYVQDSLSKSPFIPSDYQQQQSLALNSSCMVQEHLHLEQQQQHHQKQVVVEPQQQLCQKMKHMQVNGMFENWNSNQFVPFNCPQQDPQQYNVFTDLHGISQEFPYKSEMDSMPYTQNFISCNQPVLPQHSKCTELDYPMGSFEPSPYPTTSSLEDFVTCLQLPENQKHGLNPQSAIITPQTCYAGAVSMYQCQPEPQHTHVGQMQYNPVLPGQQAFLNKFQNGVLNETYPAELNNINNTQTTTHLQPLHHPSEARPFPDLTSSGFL
Method in brief: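 HepG2 cells transiently transfected with cis-element-driven multiplexed reporter units; endogenous AhR activity read as reporter mRNA 24 h after dosing, via RT-PCR, 6-FAM labelling, HpaI digestion and capillary electrophoresis. Bidirectional fit relative to DMSO.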

[7] = ATG_AP_1_CIS: Attagene CIS-FACTORIAL HepG2 Assay for human Activator Protein 1 (AP-1) (AID 2282931); conditions: HepG2 Attagene cis-factorial AP-1 reporter mRNA; actives raise or lower the signal
Method in brief: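 After 24 h incubation with test chemical, RNA from transfected HepG2 cells was reverse-transcribed, amplified, fluorescently labelled and digested before capillary electrophoresis. Reporters were driven by cis-regulatory promoters; activity fitted bidirectionally versus DMSO.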

[8] = ATG_AP_2_CIS: Attagene CIS-FACTORIAL HepG2 Assay for human Activator Protein 2 (AP-2) (AID 2282932); conditions: HepG2 AP-2 cis-reporter, Attagene transcription factor profiling; actives raise or lower the signal
Method in brief: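 Read-out: fluorescent reporter mRNA via RT-PCR and capillary electrophoresis, 24 h post-dose in transiently transfected HepG2. Endogenous factors drive cis-promoter reporters; gain or loss of signal fitted bidirectionally against DMSO.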

[9] = ATG_BRE_CIS: Attagene CIS-FACTORIAL HepG2 Assay for human Bone Morphogenetic Protein (BMP) Response Element (BRE) (AID 2282933); conditions: HepG2 BMP response element reporter, Attagene transcription factor profiling; actives raise or lower the signal
Method in brief: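 HepG2 cells transiently transfected with CIS reporter units (endogenous TF activity, BMP response element), dosed 24 h. Reporter mRNA quantified by RT-PCR, fluorescent labelling and capillary electrophoresis; bidirectional fit vs DMSO baseline.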

[10] = molecular target: Retinoic acid receptor alpha (Homo sapiens) (UniProt P10276); experiment: ATG_DR5_RAR_CIS: Attagene CIS-FACTORIAL HepG2 Assay for human Retinoic Acid Receptor Alpha (RARE), DR5 submotif (AID 2282934); conditions: HepG2 Attagene cis-factorial RARE DR5 reporter, mRNA; actives raise or lower the signal;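 as to AC50: reporter responds to endogenous RAR alpha beta and gamma in HepG2 not RARA alone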
Chain of Retinoic acid receptor alpha (Homo sapiens) (P10276 whole entry, looked up): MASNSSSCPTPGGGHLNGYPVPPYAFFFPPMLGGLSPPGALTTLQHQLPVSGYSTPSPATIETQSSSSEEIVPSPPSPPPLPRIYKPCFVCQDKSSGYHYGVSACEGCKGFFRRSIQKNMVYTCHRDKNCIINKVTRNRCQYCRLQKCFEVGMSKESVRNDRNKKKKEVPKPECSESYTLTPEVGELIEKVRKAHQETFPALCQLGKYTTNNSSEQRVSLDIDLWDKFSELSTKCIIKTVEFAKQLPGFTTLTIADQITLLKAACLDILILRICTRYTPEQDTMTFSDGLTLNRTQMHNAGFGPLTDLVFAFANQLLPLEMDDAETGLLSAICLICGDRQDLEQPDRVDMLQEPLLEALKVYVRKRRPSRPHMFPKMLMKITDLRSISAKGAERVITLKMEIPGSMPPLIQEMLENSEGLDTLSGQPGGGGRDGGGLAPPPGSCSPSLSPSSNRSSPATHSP
Method in brief: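 HepG2 cells transiently transfected with multiplexed reporter units; DR5 cis-element drives reporter through endogenous transcription factors. After 24 h dosing, reporter mRNA quantified by RT-PCR, fluorescent labeling, HpaI digestion and capillary electrophoresis; bidirectional fitting versus DMSO.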

[11] = molecular target: Transcription factor E2F1 (Homo sapiens) (UniProt Q01094); experiment: ATG_E2F_CIS: Attagene CIS-FACTORIAL HepG2 Assay for human E2F Transcription Factor 1 (AID 2282935); conditions: HepG2 Attagene cis-reporter, E2F reporter RNA transcripts; actives raise or lower the signal
Chain of Transcription factor E2F1 (Homo sapiens) (Q01094 whole entry, looked up): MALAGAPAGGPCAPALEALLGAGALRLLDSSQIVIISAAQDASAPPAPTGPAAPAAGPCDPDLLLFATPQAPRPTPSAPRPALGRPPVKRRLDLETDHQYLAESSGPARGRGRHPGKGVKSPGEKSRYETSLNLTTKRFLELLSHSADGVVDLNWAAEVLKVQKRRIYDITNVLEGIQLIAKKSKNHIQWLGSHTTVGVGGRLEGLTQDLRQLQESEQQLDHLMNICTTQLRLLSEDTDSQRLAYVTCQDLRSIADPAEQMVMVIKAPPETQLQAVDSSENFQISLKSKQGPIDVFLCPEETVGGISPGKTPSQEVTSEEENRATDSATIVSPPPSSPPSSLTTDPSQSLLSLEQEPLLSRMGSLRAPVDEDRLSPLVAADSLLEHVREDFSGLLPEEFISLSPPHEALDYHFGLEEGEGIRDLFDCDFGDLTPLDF
Method in brief: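 Transient MRTU transfection of HepG2; 24 h compound exposure; RNA → oligo(dT) RT → PCR → FAM label → HpaI cut → CE fluorescence. Gain/loss of signal fit against DMSO.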

[12] = ATG_E_Box_CIS: Attagene CIS-FACTORIAL HepG2 Assay for human Enhancer Box (E-box) (AID 2282936); conditions: HepG2 E-box cis-reporter transcription, actives raise or lower the signal
Method in brief: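 Transiently transfected HepG2, endogenous TF-driven reporters, 24 h dosing. Readout: RT-PCR plus capillary electrophoresis of fluorescent reporter fragments. Gain or loss of signal fitted bidirectionally against DMSO baseline.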

[13] = ATG_M_61_CIS: Attagene CIS-FACTORIAL HepG2 Assay for M61 Transcription Factor (Internal Marker) (AID 2282937); conditions: HepG2 Attagene CIS-FACTORIAL M61 internal marker reporter; actives raise or lower the signal
Method in brief: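 Using transiently transfected HepG2 liver cells, reporter transcript levels were assessed 24 h post-dosing by RT-PCR and capillary electrophoresis. Changes in either direction were fitted relative to DMSO controls.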

[14] = ATG_EGR_CIS: Attagene CIS-FACTORIAL HepG2 Assay for human Early Growth Response 1 (EGR1) (AID 2282938); conditions: HepG2 Attagene CIS-FACTORIAL EGR reporter mRNA; actives raise or lower the signal
Method in brief: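 Fluorescent capillary-electrophoresis signal of reporter cDNA fragments serves as read-out. HepG2 cells bear transiently transfected cis-promoter reporter units and are exposed 24 h; gain- or loss-of-signal is fitted against DMSO.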

[15] = ATG_M_19_CIS: Attagene CIS-FACTORIAL HepG2 Assay for M19 Transcription Factor (Internal Marker) (AID 2282939); conditions: HepG2 Attagene CIS-FACTORIAL M19 internal marker reporter; actives raise or lower the signal
Method in brief: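 HepG2 cells transiently transfected with cis-regulated multiplexed reporter units, dosed 24 h. Reporter mRNA quantified by RT-PCR and capillary electrophoresis; internal background marker fitted bidirectionally versus DMSO.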

[16] = ATG_ERE_CIS: Attagene CIS-FACTORIAL HepG2 Assay for Estrogen Response Element (ERE) (AID 2282940); conditions: HepG2 ERE cis-reporter, Attagene RNA transcript; actives raise or lower the signal
Method in brief: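 HepG2 cells transiently transfected with multiplexed cis-element reporter units, measuring endogenous transcription factor activity; ERE reporter mRNA quantified after 24 h exposure by RT-PCR, fluorescent labelling, HpaI digestion and capillary electrophoresis. Bidirectional change versus DMSO.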

[17] = ATG_Ets_CIS: Attagene CIS-FACTORIAL HepG2 Assay for human Erythroblast Transformation Specific (ETS) (AID 2282941); conditions: HepG2 ETS cis-reporter transcription, actives raise or lower the signal
Method in brief: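 RT-PCR/capillary electrophoresis fluorescence read-out of reporter mRNA; HepG2 transient multi-reporter transfection; 24 h compound exposure; gain or loss of signal fitted bidirectionally relative to DMSO.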

[18] = molecular target: Hepatocyte nuclear factor 3-beta (Homo sapiens) (UniProt Q9Y261); experiment: ATG_FoxA2_CIS: Attagene CIS-FACTORIAL HepG2 Assay for human Forkhead box A2 (FOXA2) (AID 2282942); conditions: HepG2 cis-reporter transcription factor activity, 24 h; actives raise or lower the signal
Chain of Hepatocyte nuclear factor 3-beta (Homo sapiens) (Q9Y261 whole entry, looked up, the tested form may be a part): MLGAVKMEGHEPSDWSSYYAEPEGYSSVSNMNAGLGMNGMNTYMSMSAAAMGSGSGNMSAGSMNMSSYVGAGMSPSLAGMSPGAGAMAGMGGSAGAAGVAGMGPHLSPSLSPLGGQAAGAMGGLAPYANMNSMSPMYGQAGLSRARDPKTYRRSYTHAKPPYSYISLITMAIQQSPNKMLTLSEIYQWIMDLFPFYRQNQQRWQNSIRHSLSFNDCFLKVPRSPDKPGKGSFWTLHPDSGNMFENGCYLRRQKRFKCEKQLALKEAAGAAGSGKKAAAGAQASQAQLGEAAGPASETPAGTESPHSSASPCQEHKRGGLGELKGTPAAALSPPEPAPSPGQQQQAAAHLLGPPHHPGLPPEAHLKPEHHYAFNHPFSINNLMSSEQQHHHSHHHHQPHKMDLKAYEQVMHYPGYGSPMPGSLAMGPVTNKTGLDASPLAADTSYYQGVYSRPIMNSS
Method in brief: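 Fluorescence signal of reporter cDNA fragments, separated by capillary electrophoresis, reflects endogenous transcription factor activity in transfected HepG2 after 24 h. Both increases and decreases fitted against DMSO.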

[19] = ATG_FoxO_CIS: Attagene CIS-FACTORIAL HepG2 Assay for human Forkhead box O (FoxO) (AID 2282943); conditions: HepG2 Attagene cis-reporter, FoxO element, mRNA; actives raise or lower the signal
Method in brief: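 HepG2 cells transiently transfected with cis-element-driven reporter units report endogenous FoxO activity. After 24 h chemical exposure, reporter mRNA quantified by RT-PCR, fluorescent labeling, HpaI digestion and capillary electrophoresis; bidirectional fit versus DMSO.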

[20] = ATG_GATA_CIS: Attagene CIS-FACTORIAL HepG2 Assay for human GATA Binding Protein (AID 2282944); conditions: HepG2 GATA cis-element reporter, Attagene multiplex mRNA; actives raise or lower the signal
Method in brief: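 HepG2 cells transiently transfected with multiplexed cis-element reporter units measure endogenous GATA activity; after 24 h compound exposure, reporter mRNA quantified by RT-PCR and capillary electrophoresis. Changes fitted in both directions vs DMSO.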

Measured: AC50

COc1ccc(C(c2ccc(OC)cc2)C(Cl)(Cl)Cl)cc1
active: [6] 15.2 µM | [7] 39.8 µM and 59.5 µM and 34.4 µM | [9] 29.7 µM and 15.5 µM | [10] 19.7 µM | [12] 27 µM and 5.64 µM | [16] 5.09 µM [middle of 4 runs]
inactive: [1] | [2] | [3] | [4] | [5] | [6] | [7] | [8] | [9] | [10] | [11] | [12] | [13] | [14] | [15] | [16] | [17] | [18] | [19] | [20]

Cc1c(F)c(F)c(COC(=O)C2C(/C=C(\Cl)C(F)(F)F)C2(C)C)c(F)c1F (centres undefined)
inactive: all assays above

CCCCOC(=O)c1ccccc1C(=O)OCCCC
active: [5] 177 µM | [7] 68.2 µM and 85.6 µM | [14] 34.1 µM | [16] 50 µM [middle of 5 runs]
inactive: [1] | [2] | [3] | [4] | [5] | [6] | [7] | [8] | [9] | [10] | [11] | [12] | [13] | [14] | [15] | [17] | [18] | [19] | [20]

CCOc1cc(Oc2ccc(C(F)(F)F)cc2Cl)ccc1[N+](=O)[O-]
active: [3] 23.6 µM | [4] 13.6 µM | [5] 33.1 µM | [7] 22 µM | [9] 16.6 µM | [16] 13.1 µM
inactive: all other assays above
